Source: the supplement of paper PMC11732987, “Enantioselective OTUD7B fragment discovery through chemoproteomics screening and high-throughput optimisation” (Communications Chemistry, 2025)

Experiments:
Test in all cases: log2 ratio of Biotin-Ahx-Ub-VS probe labelling (fragment/DMSO); higher = less target engagement (more negative = stronger competition), active = hit call of the paper (q ≤ 0.05, log2 ratio ≤ -1)
Conditions in all cases: compound concentration: 200 uM; treatment time: 3 h
USP42 = target: T1, USP42 (UniProt Q9H9J4)
T1 sequence (whole entry): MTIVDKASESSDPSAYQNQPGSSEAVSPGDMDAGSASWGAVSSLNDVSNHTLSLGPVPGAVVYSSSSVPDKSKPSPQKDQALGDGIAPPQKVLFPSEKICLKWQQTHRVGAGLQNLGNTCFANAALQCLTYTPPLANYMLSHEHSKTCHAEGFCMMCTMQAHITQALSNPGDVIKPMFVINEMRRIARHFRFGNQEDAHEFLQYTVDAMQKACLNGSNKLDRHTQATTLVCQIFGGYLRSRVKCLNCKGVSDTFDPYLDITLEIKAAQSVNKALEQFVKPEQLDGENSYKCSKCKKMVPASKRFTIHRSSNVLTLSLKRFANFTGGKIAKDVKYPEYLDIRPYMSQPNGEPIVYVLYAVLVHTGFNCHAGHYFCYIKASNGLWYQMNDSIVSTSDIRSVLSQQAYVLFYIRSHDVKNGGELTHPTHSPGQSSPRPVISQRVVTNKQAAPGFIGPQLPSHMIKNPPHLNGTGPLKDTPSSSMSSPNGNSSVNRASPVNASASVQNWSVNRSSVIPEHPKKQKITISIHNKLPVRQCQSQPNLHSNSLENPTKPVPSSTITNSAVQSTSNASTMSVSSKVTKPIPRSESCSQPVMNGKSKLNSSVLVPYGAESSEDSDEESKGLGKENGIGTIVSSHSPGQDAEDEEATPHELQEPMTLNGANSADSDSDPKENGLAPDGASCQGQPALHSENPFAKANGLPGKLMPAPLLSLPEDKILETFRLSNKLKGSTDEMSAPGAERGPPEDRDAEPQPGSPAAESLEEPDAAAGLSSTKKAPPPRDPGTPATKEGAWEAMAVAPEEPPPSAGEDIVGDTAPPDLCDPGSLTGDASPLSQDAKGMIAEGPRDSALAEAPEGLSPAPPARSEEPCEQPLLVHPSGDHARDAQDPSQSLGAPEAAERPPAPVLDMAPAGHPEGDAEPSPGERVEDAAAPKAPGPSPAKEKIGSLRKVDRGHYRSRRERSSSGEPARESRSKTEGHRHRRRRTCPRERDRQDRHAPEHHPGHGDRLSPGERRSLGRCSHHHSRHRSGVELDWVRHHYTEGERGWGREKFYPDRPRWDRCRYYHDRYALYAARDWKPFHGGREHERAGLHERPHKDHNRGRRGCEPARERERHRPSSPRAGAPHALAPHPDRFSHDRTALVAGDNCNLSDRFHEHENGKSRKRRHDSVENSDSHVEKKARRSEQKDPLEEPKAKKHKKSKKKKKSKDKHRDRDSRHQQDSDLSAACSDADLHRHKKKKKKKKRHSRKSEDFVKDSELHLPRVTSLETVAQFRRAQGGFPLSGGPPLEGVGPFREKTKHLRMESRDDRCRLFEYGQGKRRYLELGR
How it was run: (§1)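 The table lists average log2 ratios of fragment over vehicle, from an unpaired t-test on global-median-normalised Spectronaut label-free quantities. Proteins with ≥2 unique peptides were used. Samples were HEK293T lysate (495 µg) treated in triplicate with fragment at 200 µM or vehicle for 3 h, then with Biotin-Ahx-Ub-VS (0.5 µM final) for 1 h, with labelled DUBs NeutrAvidin-enriched and run by diaPASEF LC-MS/MS.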

USP46 = USP46 (UniProt P62068)
How it was run: as §1

USP47 = target: T2, USP47 (UniProt Q96K76)
T2 sequence (whole entry): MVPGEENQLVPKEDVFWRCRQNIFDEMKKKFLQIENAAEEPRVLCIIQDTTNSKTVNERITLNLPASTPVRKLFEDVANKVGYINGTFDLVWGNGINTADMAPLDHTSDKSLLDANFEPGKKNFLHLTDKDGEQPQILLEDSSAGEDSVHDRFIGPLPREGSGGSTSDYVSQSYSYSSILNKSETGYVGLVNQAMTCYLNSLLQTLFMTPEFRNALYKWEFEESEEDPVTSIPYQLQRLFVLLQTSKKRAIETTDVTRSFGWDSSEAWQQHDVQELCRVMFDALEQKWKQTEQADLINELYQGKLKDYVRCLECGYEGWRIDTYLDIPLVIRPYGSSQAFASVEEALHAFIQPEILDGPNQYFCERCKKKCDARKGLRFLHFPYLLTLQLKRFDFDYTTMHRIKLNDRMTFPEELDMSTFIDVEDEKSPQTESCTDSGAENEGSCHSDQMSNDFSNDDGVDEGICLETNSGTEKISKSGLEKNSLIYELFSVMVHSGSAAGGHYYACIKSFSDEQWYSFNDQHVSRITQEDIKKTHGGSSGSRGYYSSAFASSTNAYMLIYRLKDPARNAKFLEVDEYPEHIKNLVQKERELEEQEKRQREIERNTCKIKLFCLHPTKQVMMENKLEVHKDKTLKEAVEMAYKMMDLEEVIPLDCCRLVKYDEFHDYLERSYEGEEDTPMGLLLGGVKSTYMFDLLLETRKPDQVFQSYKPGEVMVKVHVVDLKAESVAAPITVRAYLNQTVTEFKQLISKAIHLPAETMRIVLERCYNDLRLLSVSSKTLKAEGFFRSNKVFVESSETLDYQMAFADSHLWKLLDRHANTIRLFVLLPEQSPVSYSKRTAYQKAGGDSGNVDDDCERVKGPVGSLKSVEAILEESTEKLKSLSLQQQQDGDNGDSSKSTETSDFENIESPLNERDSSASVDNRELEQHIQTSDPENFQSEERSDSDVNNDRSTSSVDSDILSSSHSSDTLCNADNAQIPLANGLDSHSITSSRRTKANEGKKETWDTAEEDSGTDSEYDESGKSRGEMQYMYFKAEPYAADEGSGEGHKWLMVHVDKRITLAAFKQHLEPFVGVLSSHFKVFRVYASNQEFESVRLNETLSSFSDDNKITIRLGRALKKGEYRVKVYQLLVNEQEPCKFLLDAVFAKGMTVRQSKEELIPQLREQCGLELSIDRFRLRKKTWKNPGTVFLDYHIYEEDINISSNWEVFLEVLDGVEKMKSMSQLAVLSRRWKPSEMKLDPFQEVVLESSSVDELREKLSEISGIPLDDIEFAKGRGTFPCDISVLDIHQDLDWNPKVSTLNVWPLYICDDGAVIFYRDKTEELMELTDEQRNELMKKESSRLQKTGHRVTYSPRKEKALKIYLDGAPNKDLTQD
How it was run: as §1

USP48 = target: T3, USP48 (UniProt Q86UV5)
T3 sequence (whole entry): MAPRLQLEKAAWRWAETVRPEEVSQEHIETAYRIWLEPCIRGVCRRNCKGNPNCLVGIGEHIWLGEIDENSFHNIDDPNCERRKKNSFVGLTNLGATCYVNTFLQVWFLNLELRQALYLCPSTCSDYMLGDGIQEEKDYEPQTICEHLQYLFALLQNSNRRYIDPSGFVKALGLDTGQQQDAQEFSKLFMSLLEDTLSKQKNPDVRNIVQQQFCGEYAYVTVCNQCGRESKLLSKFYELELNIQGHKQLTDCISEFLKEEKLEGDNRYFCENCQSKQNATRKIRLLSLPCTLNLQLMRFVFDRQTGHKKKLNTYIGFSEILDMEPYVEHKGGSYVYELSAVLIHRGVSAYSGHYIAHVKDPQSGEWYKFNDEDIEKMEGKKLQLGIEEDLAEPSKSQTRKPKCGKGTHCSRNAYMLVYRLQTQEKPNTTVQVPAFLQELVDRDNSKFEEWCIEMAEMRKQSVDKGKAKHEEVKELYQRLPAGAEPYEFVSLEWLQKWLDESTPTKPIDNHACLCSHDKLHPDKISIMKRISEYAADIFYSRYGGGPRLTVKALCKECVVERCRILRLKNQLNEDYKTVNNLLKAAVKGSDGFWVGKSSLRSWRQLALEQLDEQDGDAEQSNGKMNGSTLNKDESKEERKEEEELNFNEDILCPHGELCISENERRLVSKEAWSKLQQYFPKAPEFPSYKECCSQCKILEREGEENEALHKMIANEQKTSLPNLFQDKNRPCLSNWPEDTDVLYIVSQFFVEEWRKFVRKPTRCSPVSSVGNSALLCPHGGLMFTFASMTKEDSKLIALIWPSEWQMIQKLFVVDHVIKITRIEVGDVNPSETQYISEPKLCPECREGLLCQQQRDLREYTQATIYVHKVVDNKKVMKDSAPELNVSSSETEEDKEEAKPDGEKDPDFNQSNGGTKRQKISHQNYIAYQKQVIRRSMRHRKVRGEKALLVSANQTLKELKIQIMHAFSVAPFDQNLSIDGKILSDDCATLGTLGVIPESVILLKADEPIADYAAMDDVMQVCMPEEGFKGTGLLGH
How it was run: as §1

USP5 = target: T4, USP5 (UniProt P45974)
T4 sequence (whole entry): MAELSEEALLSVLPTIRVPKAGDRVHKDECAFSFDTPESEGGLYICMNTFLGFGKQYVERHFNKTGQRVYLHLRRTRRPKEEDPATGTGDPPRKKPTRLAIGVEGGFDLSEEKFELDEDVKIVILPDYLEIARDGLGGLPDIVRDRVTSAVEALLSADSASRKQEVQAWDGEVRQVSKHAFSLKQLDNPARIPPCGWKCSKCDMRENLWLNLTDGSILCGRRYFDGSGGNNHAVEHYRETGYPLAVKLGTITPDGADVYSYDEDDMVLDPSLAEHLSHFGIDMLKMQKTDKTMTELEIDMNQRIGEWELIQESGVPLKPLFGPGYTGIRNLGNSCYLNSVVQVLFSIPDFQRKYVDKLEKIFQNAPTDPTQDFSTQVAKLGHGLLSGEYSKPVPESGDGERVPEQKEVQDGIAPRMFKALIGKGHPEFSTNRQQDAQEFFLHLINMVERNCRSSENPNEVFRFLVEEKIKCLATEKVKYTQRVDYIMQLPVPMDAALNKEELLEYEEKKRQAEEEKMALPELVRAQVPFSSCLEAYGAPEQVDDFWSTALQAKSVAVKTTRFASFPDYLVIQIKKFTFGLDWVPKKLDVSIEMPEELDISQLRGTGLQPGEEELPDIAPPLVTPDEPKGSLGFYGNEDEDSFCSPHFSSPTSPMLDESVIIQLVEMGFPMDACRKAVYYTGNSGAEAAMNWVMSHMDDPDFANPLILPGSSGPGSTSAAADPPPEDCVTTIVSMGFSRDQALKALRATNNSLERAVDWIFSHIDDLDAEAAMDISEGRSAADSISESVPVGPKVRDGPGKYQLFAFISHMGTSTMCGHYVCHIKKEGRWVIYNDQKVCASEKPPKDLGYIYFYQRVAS
How it was run: as §1

USP54 = USP54 (UniProt Q70EL1)
How it was run: as §1

USP7 = USP7 (UniProt Q93009)
How it was run: as §1

USP8 = target: T5, USP8 (UniProt P40818)
T5 sequence (whole entry): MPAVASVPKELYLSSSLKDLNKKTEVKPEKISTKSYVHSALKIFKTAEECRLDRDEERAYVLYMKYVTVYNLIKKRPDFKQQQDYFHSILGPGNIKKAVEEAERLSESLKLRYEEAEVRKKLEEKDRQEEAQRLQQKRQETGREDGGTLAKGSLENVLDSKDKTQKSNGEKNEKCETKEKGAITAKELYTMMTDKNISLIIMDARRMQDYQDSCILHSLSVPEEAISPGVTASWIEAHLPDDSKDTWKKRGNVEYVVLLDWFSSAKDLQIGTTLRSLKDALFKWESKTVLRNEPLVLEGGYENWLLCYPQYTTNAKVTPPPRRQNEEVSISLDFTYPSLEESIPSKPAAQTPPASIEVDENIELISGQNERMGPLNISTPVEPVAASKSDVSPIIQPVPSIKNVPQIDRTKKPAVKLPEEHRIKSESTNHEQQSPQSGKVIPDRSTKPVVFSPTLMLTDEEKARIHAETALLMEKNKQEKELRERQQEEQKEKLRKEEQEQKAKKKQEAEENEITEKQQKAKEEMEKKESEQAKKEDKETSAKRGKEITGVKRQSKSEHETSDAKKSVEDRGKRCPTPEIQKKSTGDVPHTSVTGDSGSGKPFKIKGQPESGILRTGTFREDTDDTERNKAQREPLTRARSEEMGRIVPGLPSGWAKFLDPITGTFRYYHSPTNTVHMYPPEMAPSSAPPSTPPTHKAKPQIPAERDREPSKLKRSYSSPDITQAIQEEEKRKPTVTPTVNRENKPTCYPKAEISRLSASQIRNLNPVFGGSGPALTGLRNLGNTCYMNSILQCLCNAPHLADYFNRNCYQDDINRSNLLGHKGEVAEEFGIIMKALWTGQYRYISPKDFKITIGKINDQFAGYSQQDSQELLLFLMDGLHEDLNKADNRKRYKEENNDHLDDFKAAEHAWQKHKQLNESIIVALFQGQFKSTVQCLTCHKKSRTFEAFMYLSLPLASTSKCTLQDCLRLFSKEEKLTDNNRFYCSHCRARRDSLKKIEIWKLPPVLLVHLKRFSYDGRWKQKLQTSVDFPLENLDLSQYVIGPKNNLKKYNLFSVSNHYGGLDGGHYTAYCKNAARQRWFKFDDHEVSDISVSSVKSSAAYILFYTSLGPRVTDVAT
How it was run: as §1

USP9X = USP9X (UniProt Q93008)
How it was run: as §1

UniProt O00487 = target: UniProt O00487
How it was run: as §1

Measured: log2 ratio of Biotin-Ahx-Ub-VS probe labelling

Chain of USP46 (P62068 whole entry): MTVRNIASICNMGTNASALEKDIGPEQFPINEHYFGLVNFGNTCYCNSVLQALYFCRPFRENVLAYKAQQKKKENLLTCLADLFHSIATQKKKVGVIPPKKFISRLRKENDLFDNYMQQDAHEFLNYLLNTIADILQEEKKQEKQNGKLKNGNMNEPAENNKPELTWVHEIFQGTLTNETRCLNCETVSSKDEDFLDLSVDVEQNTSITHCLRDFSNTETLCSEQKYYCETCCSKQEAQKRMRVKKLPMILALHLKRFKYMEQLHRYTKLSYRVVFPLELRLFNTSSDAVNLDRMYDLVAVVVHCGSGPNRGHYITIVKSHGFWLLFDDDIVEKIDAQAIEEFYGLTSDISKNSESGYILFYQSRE
Chain of USP7 (Q93009 whole entry, looked up): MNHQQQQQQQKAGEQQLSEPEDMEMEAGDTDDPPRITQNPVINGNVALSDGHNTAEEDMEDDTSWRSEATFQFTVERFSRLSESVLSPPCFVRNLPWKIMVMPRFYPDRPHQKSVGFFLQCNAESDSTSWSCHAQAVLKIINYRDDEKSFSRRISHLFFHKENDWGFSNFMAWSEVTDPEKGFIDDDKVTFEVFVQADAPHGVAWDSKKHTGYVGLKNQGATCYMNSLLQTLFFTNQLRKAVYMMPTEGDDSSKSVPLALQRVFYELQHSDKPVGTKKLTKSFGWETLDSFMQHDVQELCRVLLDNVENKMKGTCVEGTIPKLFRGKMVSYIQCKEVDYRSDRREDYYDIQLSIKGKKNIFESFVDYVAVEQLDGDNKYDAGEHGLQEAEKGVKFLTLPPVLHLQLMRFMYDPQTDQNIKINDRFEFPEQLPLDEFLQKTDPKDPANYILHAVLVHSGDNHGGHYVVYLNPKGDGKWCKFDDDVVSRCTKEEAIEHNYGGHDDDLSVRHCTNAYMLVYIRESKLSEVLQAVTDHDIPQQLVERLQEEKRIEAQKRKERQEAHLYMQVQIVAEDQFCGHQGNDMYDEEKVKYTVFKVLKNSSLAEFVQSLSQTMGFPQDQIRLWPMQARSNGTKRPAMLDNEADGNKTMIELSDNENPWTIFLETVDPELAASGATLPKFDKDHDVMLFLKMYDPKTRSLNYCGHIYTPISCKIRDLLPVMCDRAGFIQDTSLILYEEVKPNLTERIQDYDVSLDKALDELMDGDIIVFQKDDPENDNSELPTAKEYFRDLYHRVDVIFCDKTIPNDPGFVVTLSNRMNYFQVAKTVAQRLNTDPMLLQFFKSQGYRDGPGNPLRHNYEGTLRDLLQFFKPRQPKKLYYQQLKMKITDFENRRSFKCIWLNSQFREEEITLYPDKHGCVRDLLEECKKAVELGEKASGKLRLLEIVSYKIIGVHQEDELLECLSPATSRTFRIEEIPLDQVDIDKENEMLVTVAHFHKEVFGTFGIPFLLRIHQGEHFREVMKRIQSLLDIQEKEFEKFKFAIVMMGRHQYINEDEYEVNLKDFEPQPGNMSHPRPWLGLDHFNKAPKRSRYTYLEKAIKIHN
Chain of USP54 (Q70EL1 whole entry): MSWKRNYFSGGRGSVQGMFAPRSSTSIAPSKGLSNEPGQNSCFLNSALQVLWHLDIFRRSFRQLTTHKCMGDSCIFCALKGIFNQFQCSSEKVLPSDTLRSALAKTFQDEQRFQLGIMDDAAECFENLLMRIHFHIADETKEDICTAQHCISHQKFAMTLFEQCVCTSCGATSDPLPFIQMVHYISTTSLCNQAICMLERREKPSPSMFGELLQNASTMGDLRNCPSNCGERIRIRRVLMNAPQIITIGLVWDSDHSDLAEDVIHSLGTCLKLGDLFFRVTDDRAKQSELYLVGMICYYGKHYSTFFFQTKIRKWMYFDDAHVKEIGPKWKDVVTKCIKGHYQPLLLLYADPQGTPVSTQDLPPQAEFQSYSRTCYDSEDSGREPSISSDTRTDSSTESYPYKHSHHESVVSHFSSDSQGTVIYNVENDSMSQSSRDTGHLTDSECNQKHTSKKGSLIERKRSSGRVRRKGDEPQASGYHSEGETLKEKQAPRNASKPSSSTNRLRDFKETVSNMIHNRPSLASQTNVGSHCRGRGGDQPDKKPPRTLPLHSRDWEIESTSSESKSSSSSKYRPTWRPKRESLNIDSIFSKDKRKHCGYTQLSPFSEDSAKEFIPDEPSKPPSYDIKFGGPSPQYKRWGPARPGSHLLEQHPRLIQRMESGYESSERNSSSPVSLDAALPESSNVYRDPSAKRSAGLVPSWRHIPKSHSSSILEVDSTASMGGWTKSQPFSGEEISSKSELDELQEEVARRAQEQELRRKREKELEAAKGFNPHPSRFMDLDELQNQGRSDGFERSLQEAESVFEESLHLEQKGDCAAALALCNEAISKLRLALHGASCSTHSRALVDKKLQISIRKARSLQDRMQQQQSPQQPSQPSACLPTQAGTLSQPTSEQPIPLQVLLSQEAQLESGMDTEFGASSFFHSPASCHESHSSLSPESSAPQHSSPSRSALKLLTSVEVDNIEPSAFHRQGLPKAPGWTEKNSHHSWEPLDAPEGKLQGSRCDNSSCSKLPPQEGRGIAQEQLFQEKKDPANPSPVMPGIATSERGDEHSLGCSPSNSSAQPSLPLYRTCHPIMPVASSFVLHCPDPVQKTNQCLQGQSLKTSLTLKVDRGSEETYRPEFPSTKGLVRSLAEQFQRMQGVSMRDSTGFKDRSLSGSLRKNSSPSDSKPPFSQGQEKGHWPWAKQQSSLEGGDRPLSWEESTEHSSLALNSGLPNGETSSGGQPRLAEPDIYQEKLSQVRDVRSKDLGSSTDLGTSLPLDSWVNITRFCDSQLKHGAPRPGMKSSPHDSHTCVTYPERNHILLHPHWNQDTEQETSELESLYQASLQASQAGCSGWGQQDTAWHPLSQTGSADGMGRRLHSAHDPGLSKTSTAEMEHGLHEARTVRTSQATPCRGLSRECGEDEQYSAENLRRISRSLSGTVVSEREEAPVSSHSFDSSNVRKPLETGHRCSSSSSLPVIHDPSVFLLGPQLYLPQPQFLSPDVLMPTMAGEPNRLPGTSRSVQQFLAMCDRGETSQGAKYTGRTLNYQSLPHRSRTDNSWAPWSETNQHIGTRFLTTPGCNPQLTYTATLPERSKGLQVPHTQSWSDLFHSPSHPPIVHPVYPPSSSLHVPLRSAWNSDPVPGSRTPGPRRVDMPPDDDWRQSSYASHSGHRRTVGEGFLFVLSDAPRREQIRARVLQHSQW
Chain of UniProt O00487 (O00487 whole entry): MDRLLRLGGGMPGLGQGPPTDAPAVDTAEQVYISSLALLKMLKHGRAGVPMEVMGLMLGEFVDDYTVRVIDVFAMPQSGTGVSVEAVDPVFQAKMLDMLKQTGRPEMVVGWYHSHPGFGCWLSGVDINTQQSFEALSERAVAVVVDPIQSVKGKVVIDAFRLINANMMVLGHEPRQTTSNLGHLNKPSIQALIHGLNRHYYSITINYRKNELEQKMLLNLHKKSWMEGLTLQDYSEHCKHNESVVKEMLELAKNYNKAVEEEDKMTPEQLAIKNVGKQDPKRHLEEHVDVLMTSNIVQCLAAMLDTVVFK

NS(=O)(=O)c1ccc(Cl)c(NC(=O)CCl)c1
inactive: USP42 0.0225 | USP46 -0.123 | USP47 -0.247 | USP48 -0.536 | USP5 0.233 | USP54 -0.00214 | USP7 -0.207 | USP8 -0.125 | USP9X -0.31 | UniProt O00487 -0.0819
